Results published in PubChem BioAssay (NCI).
The panel holds about 83,000 compounds, 20% with a hit somewhere; the sample as a whole holds those more often.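 Cells were grown in 96-well plates and exposed to the test compound at a single concentration for 48 hours; results are reported as percent growth, with values below 10 considered active.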 Calls of active or inactive are those of the source.

The compounds below were run on NCI-H460 lung (assay: NCI-60 one-dose screen, 48 h (100 = growth as untreated, 0 = no growth, -100 = all killed)). Details: 10 µM unless noted.
Description: Growth inhibition of the NCI-H460 human Non-Small Cell Lung tumor cell line is measured as a screen for anti-cancer activity. Cells are grown in 96 well plates and exposed to the test compound for 48 hours. Compounds are tested at a single concentration, which is 10^-5 M for most compounds. The reported endpoint is percent growth (GI% or GIPRCNT), where numbers from 0 - 100% represent growth inhibition, and numbers from -100% - 0 represent cell death. For example, a value of 40 represents 60% growth inhibition. A value of 0 means no net growth occurred over the course of the experiment. A value of -40 indicates 40% of cells at the beginning of the experiment died by the end of the experiment. A value of -100 means all cells are dead at the end of the experiment.
NCI-60 Human Tumor Cell Lines Screen was performed using the standard one-dose NCI protocol, which is described in more detail at https://dtp.cancer.gov/discovery_development/nci-60/default.htm.
Compounds with GIPRCNT values below 10 were considered active. Activity score was based on GIPRCNT using the following formula: […]
Score is 0 for GIPRCNT values of 100 or above, 50 for GIPRCNT values of 0, and 100 for GIPRCNT values of -100.
In the case of C=C(CNCCc1ccc(O)cc1)[C@@H]1CC[C@]2(COC3CCCCO3)CC[C@]3(C)[C@H](CC[C@@H]4[C@@]5(C)CCC(NCCO)C(C)(C)[C@@H]5CC[C@]43C)[C@@H]12 (stereo not given in full), the growth is reported as -79.9% (active).
CS(=O)(=O)c1ccc(N/N=C/c2c(-c3ccc(S(C)(=O)=O)cc3)[nH]c3ccc(F)cc23)cc1 was tested, and the growth was 12.8% (inactive).
With CCCCOC(=O)c1ccc(NC(=O)C(C)N2CCOCC2)cc1 (stereo not given) the growth was 105% (inactive).
In the case of COc1cc(-c2ccc(N=Nc3c(O)c(C(=O)Nc4ccccc4OC)cc4ccccc34)c(OC)c2)ccc1N=Nc1c(O)c(C(=O)Nc2ccccc2OC)cc2ccccc12, the growth is reported as 99.6% (inactive).
For Nc1ccc(S(=O)(=O)Nc2ccsc2-c2nc(-c3ccccc3)no2)cc1, the growth was 40.1% (inactive).
For CCN1CCN(c2ccc(Nc3cc(-c4cccnc4Nc4c(Cl)c(OC)cc(OC)c4Cl)ncn3)cc2)CC1, the growth was 23.7% (inactive).
In the case of CCN(CC)CCCC(C)NCc1ccccc1 (stereo not given), the growth is reported as 106% (inactive).
For N#Cc1c(Oc2ccc([N+](=O)[O-])cc2)nc2sc3cc(Cl)ccc3n2c1=N, the growth was 96.5% (inactive).
In the case of CCCCCCNC(=O)c1cc(NCc2cc(O)ccc2O)ccc1O, the growth is reported as 94.5% (inactive).
With O=C(c1ccccc1)c1ccc(Cl)c([N+](=O)[O-])c1 the growth was 101% (inactive).
With OC(CBr)c1ccnc2ccccc12 (stereo not given) the growth was 105% (inactive).
With O=C(NCc1cccnc1)c1cc(-c2csc3c(=O)cc(N4CCOCC4)oc23)cc2c1OCCO2 the growth was 52.5% (inactive).
With N#Cc1c(-c2ccc(C(F)(F)F)cc2)cc(N2CC(O)C2)n2c1nc1ccccc12 the growth was 27.8% (inactive).
With CCCc1nc2ccccn2c1Nc1ccc(C(=O)NO)cc1 the growth was 85.9% (inactive).
CCCCCCCC/C=C/CCCCCCCC1=NCC[N+]1(CCO)CCO was tested, and the growth was 42.7% (inactive).
In the case of Fc1ccc(Nc2nc3nonc3nc2Nc2ccc(F)cc2)cc1, the growth is reported as 1.64% (active).
In the case of N=C(N)c1ccc(-c2ccc(-c3ccc(Cl)c(Cl)c3)o2)cc1, the growth is reported as -68.8% (active).
In the case of CCC(=O)OC1=C(C)SC2=NC(c3ccc(Cl)c(Cl)c3)=CC(c3cc(OC)c(OC)c(OC)c3)N21 (stereo not given), the growth is reported as 108% (inactive).
For O=C1c2ccccc2C(=O)c2cc(Cn3cc[n+](Cc4ccc5ccccc5c4)c3)ccc21, the growth was 94% (inactive).
CCCCS(=O)(=O)Oc1ccc(-c2nc(C)c(C(=O)OCC)s2)cc1C=O was tested, and the growth was 58.7% (inactive).
In the case of O=C1Nc2ccccc2SC1C1SC(=S)N(Cc2ccccc2)C1=O (stereo not given), the growth is reported as 106% (inactive).
C=C1c2c(C)nn(-c3ccc(NC(C)=O)cc3)c2N(C)C23CC1C1(C)c4c(C)nn(-c5ccc(NC(C)=O)cc5)c4N(C)C(C)(CC12)C3 (stereo not given) was tested, and the growth was 8.58% (active).
NC(N)=N/N=C/c1ccc(Br)cc1 was tested, and the growth was 14.3% (inactive).
In the case of CNC(=O)NCC1OC(n2cnc3c(NC(=O)Nc4ccccc4)ncnc32)C2OC(C)(C)OC12 (stereo not given), the growth is reported as 101% (inactive).
Cc1ccccc1NC(=O)CN(C)C was tested, and the growth was 113% (inactive).
For Nc1ccc(-c2cc3c(Nc4ccc(OCc5cccc(F)c5)c(Cl)c4)ncnc3s2)cc1, the growth was 36.5% (inactive).
COc1cc2c(cc1OC)-c1ccc3cc4c(cc3c1N(CCCN1CCCCC1)C2)OCO4 was tested, and the growth was 29.1% (inactive).
For CCCCOc1ccc(NC(=O)n2nc(N=NN(C)C)c3ccc(Cl)cc32)cc1, the growth was 110% (inactive).
In the case of CN(C)c1ccc(/C=C2\C=C(c3ccccc3)N(CCc3ccccc3)C2=O)cc1, the growth is reported as 23.6% (inactive).
With CCCCCCCCc1cc[n+](CC(=O)c2ccc(Br)cc2)cc1 the growth was -84.9% (active).
In the case of CN(C)S(=O)(=O)n1cnc([C@@H]2[C@@H]3C(=O)OC[C@@H]3C[C@]23N=CN(Cc2ccccc2)C3=O)c1, the growth is reported as 113% (inactive).
For Cn1c(NCCc2ccc(O)c(O)c2)nc2c1c(=O)n(Cc1ccc(Cl)cc1)c(=O)n2C, the growth was 96.9% (inactive).
For Cc1nc(-c2ccccc2)cc2c(O)c(C(=O)N/N=C/c3ccc(N(C)C)cc3)[nH]c(=O)c12, the growth was 94.9% (inactive).
With C=C1C(=O)O[C@H]2[C@H]1CC/C(COC(=O)/C=C\C(=O)NCc1ccc(Cn3c(=O)sn(-c4ccc(OC)cc4)c3=O)cc1)=C\CC[C@@]1(C)O[C@@H]21 the growth was -65.5% (active).
O=C1CC(c2ccc3c(c2)OCO3)Nc2cc3c(cc21)OCO3 (stereo not given) was tested, and the growth was 5.95% (active).
In the case of COc1ccc(-n2sc(=O)n(Cc3ccc(COC(=O)C(C)c4ccc(CC(C)C)cc4)cc3)c2=O)cc1 (stereo not given), the growth is reported as 76.4% (inactive).
With CCNCCNc1cc(-c2cccc(C(F)(F)F)c2)c(C#N)c2nc3ccccc3n12 the growth was -70.4% (active).
With CCCCN1CCN(c2ccc3nc(-c4ccc5nc(-c6cc(OC)c(OC)c(OC)c6)[nH]c5c4)[nH]c3c2)CC1 the growth was 83% (inactive).
COc1ccc(-c2cc(-c3ccc(Nc4nc(Nc5ccccc5)nc(Nc5ccc(Cl)cc5)n4)cc3)nc(N)n2)cc1 was tested, and the growth was 61.6% (inactive).
With COc1ccc(/C=N/NC(=O)Cn2c(-c3ccc(S(C)(=O)=O)cc3)nc3cc(Cl)ccc32)cc1 the growth was 7.74% (active).
